Most compounds without a hit are left out; they make up all but 6.2% or so of the library.
FMDV antiviral: High Throughput Screening for Foot and Mouth Disease Virus Antivirals. FMDV antiviral cell-based qHTS. actives 1.2% (n = 410,000). Potency, µM (highest dose often 57.9 µM), most hits filed as inhibitors; calls by dose curve; tested in HEK293T cells; note: read-out not given here; nearly all actives have a fitted effect of over 45% in size
Marburg entry inh: qHTS for inhibitors of binding or entry into cells for Marburg Virus; Potency, µM (highest dose often 37.8 µM), hits mostly inhibitors; actives 1.8% (n = 300,000); Marburg virus pseudotyped entry inhibition, cell reporter; calls by dose curve; tested in HEK293 cells
LASV entry inh: qHTS for Inhibitors of binding or entry into cells for Lassa Virus; Potency, µM (highest dose often 37.9 µM), most hits filed as inhibitors; actives 1.2% (n = 300,000); Lassa virus pseudotype entry inhibition, cell reporter; calls by dose curve; tested in HEK293 cells; note: nearly all actives have a fitted effect of over 50% in size
HCMV antiviral: qHTS Assay for inhibitors of the human cytomegalovirus (HCMV); HFF cells, HCMV-luciferase reporter, 72 h; stronger effect = lower value; activity change, negative = inhibition, % at 57.5 µM; actives 4.5% (n = 410,000); AID 1259415, 2018; in the data active = activity change below about -60%; inconclusive = no clear call, values can overlap the other calls; inactive = above about -39%
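Steps: HFFs plated, 16 h 37C; compounds added; HCMV-luciferase added to MOI 1 PFU/cell; 72 h 37C; OneGlo reagent, 5 min room temperature; luminescence read, normalized to controls.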
Hits are given with their value; n = inactive; u = inconclusive; x = no result shown; ! = not active in a repeat.

SMILES	FMDV antiviral	Marburg entry inh	LASV entry inh	HCMV antiviral
O=C(COC(=O)/C=C/c1cccc(Br)c1)NCc1cccs1	n	x	x	n
C#Cc1cccc(Nc2nc(NCc3ccccc3OC)nc3ccsc23)c1	31.6µM	x	x	-79.1
CCc1nc(SCC(=O)N2CCCc3ccccc32)c2oc3ccccc3c2n1	n	u	18.3µM	n
CCn1nnc2cc(C(=O)NCCc3ccccc3F)ccc21	n	6.3µM	1.1µM	n
COc1ccc2[nH]c(C)c(CCNC(=S)Nc3cccc(C)c3)c2c1	n	u	u	u
CCC(C)(C)C1CCC(=NNc2nc3ccccc3[nH]2)CC1 (stereo not drawn)	n	u	8.2µM	u
COc1cccc(N2C(N)=NC(N)=NC2(C)C)c1	n	n	u	-67
C#CC[N+](C)(C)CCCCCCCCCCCC	22µM	u	u	-98
CCc1ccccc1NC(=O)CNC(=O)c1n[nH]c(=O)c2ccccc12	25µM	x	x	n
CCN1C(=O)C=CC1=O	x	28.2µM!	n	x
COc1ccc(NC(=O)c2cccn(Cc3ccc(Cl)cc3)c2=O)c(OC)c1	u	x	u	-70
COc1ccc(/C=C2\SC(N)=NC2=O)cc1	n	n	n	n
CC(C)(C)OC(=O)N1CCC(c2c(C(=O)NCCN3CCC(Cc4ccccc4)CC3)cnn2-c2cccc(Cl)c2)CC1	u	x	u	-100
COc1ccccc1Nc1nc(N)nc(CCl)n1	n	n	u	u
COc1ccc(CC(=O)Oc2ccc(C)cc2Br)cc1OC	u	x	x	n
CC(C)(C)OC(=O)NCCCC[C@@H](C(=O)NCCCCCCCCCCC(=O)N1CCN(C(=O)OC(C)(C)C)CC1)n1cc(CCCC(=O)O)nn1	n	x	x	n
COc1ccc(NC(=O)c2cccc([N+](=O)[O-])c2)cc1	n	n	u	n
COc1ccccc1NC(=O)N(C)C[C@@H]1OCc2cnnn2CCCC(=O)N([C@@H](C)CO)C[C@@H]1C	n	x	x	n
CCCCC(=NCCc1c(C)[nH]c2ccccc12)C1=C(O)CC(c2ccccc2)CC1=O (stereo not drawn)	n	u	8.91µM	n
O=C(CSc1ccccc1Cl)N1CCC(c2nc3ccccc3s2)CC1	35µM	n	n	n
CCN(CC)S(=O)(=O)c1ccc(NC(=O)c2ccccc2N(C)S(C)(=O)=O)cc1	n	n	n	n
O=C(c1ccc(Cl)nc1)c1cccs1	n	n	n	x
CCOC(=O)/C(=C\c1ccc(OC(F)F)cc1)C1=Nn2c(nnc2-c2ccc(Cl)cc2)SC1	13µM	u	u	x
COc1ccc(CCC(=O)Nc2cc(Cl)ccc2N2CCN(C)CC2)cc1	n	u	n	n
CCn1c(SCC(=O)N2CCN(c3ccccc3)CC2)nnc1-c1cc2cc(Cl)ccc2o1	n	n	n	-80.5
SMILES	FMDV antiviral	Marburg entry inh	LASV entry inh	HCMV antiviral
CCCn1c(N)c(N(CCOC)C(=O)c2ccc(F)cc2)c(=O)[nH]c1=O	n	n	x	n
CCOC(=O)C1=C(C)OC(N)=C(C#N)C1c1cccc(C)c1 (stereo not drawn)	n	n	x	n
COc1ccccc1Nc1nc(N2CCCC2)nc(N2CCOCC2)n1	n	x	x	n
CCc1nc2c(OCc3ccc(F)cc3)cccn2c1N(C)C(=O)COc1ccccc1	32µM	x	x	n
CCc1cc(CNC(=O)c2cccc(OC3CCN(S(C)(=O)=O)CC3)c2)on1	u	u	u	n
COc1nc(NCCO)nc(Nc2ccc([N+](=O)[O-])cc2)n1	n	u	n	n
CC(=O)c1cn(C(=O)c2ccc(Cl)cc2)c2ccccc12	n	n	n	-66.8
CCN1CCN(S(=O)(=O)c2ccc(C(=O)Nc3sc4c(c3C(N)=O)CCN(CC)C4)cc2)CC1	n	8.9µM	u	n
COc1ccc(-c2nnc(-c3ccc(Br)o3)o2)cc1OC	n	n	n	-107.1
Cc1cc2c(cc1S(=O)(=O)N1CCC(C(N)=O)CC1)OCC(=O)N2	n	x	n	n
Cc1nc(NCCc2cnc[nH]2)c2oc3ccccc3c2n1	x	n	n	n
CCOC(=O)CC(NC(=O)c1cc2ccccc2oc1=O)c1cccc([N+](=O)[O-])c1 (stereo not drawn)	n	n	u	n
COc1ccc(-c2nc(CN3CCC(C(=O)NCc4ccc(F)cc4)CC3)c(C)o2)cc1OC	n	n	n	n

Screens: PubChem BioAssay, National Center for Advancing Translational Sciences (NCATS)
